Screening results from PubChem BioAssay.
ZTA DNA inh = blocks Epstein-Barr virus ZTA, an EBNA-1 counter-screen | ZTA-DNA binding, fluorescence polarization | inhibition, % at 11 µM | 0.15% of 320,000 active; in the data active = inhibition above about 33%
Target sequence (P03206 whole entry, looked up): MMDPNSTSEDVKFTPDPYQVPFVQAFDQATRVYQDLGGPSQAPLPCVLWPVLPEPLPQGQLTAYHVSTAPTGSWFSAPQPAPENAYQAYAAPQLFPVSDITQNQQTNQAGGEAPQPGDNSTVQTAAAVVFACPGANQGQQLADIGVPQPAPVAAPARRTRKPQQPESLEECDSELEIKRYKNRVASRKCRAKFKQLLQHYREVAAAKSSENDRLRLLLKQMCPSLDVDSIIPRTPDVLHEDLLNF
EBNA-1 inh = blocks EBNA-1 binding to DNA; EBNA-1 DNA binding, fluorescence polarization; inhibition, % at 14.8 µM; 0.34% of 300,000 active; AID 1950; in the data active = inhibition above about 28%
PAFAH2 inh = inhibitors of human PAFAH2 | Q99487 | recombinant PAFAH2, FP-rhodamine activity probe, fluorescence polarization | inhibition, % at 3.39 µM | 0.99% of 340,000 active;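 active = inhibition above the mean over all tested compounds plus 3 SD, cut at about 30% in these data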;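 also: inhibitors block probe labeling of enzyme so polarization drops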
PAFAH1B2 FP inh = inhibitors of human PAFAH1B2; recombinant PAFAH1B2, FP-rhodamine activity probe, fluorescence polarization; inhibition, % at 3.39 µM; 1.2% of 340,000 active; AID 492953;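 active = inhibition above the mean of all tested compounds plus 3 SD, cut at about 24% in these data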
Target sequence (P68402 whole entry, looked up): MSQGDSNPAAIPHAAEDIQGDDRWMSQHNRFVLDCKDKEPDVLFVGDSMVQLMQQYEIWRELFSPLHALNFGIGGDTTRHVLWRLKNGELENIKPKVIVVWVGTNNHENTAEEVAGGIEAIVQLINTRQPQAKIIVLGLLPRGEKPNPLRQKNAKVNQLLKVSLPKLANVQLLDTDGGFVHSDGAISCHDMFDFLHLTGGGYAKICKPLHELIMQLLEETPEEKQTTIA
PAFAH1B3 inh = blocks human PAF acetylhydrolase 1B catalytic subunit 3; recombinant PAFAH1B3, FP-rhodamine probe, fluorescence polarization; AID 492972; inhibition, % at 3.39 µM; 0.28% of 340,000 active;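 active = inhibition above the screen-wide average of all tested compounds plus 3 SD, cut at about 25% in these data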
rCAG binder = binds r(CAG) RNA repeats | r(CAG) RNA repeat, TO-PRO-1 dye displacement fluorescence | inhibition, % at 3 µM | 1.3% of 370,000 active | AID 651821;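 active = inhibition above the plate cutoff, the mean of all test compounds on that plate plus 3 SD, cut at about 35% in these data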;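 also: higher means more dye released from RNA so lower well fluorescence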
Hits are given with their value; i = inactive; nt = not tested or not shown. This is a sample that favours compounds with a hit; in the whole collection about 2.9% have one here.

SMILES | ZTA DNA inh | EBNA-1 inh | PAFAH2 inh | PAFAH1B2 FP inh | PAFAH1B3 inh | rCAG binder
COCCN(C(=S)Nc1ccc(OC)c(Cl)c1)C1CCN(C(C)=O)CC1 | nt | nt | nt | nt | nt | i
Cc1ccc(SCC(=O)Nc2cccc(C)c2)cc1 | i | i | i | 29.3 | i | i
N=C1/C(=C\c2ccc(-c3ccc(C(=O)O)cc3)o2)C(=O)N=C2SC=C(c3ccccc3)N12 | nt | nt | 33.6 | 27.9 | i | i
Cc1ccc(SCC(=O)Nc2cc([N+](=O)[O-])ccc2O)cc1 | i | i | 49.1 | 82.0 | i | i
COc1ccc2c3c(cccc13)C(=O)CC2 | nt | nt | 126.4 | 100.2 | 109.5 | i
N#Cc1ccc(NC(=O)OC2CC3CC2[C@H]2CCCCN2[C@H]3Cc2ccccc2)cc1 (stereo partly specified) | nt | nt | nt | nt | nt | i
CC(C)(C)Cc1nnc(NS(=O)(=O)c2ccc([N+](=O)[O-])cc2)s1 | i | i | i | i | i | i
Cc1ccc(-n2c(SCC(=O)c3ccccc3Cl)nnc2-c2cnccn2)cc1 | nt | nt | nt | nt | nt | i
Cn1c(=O)c(NC2CCCCC2)c2c3c(cccc31)C(=O)c1ccccc1-2 | nt | nt | i | i | i | i
O=S(=O)(O)c1cc(O)c2cc(Nc3ccccc3)ccc2c1 | nt | nt | 41.6 | 26.0 | 43.2 | 43.0
COc1ccc(S(=O)(=O)Nc2ccc(F)cc2F)cc1C(=O)N1CCOCC1 | i | i | i | i | i | i
Cc1cccc(C)c1-n1nnnc1C1(C)Cn2nccc2C(=O)N1Cc1ccc(F)cc1 (stereo unspecified) | nt | nt | nt | nt | nt | i
CCc1ccc(S(=O)(=O)/N=C2/C=C(Sc3ncn[nH]3)C(=O)c3ccccc32)cc1 | i | i | 41 | 50 | 50 | nt
CC(Oc1ccc(Cl)cc1)C(=O)NNC(=S)NC(=O)c1ccco1 (stereo unspecified) | i | i | i | 26 | i | i
Cc1ccccc1NS(=O)(=O)c1ccc(C(=O)OCC(=O)NCC(C)C)cc1 | i | i | 30.1 | i | i | i
CCOC(=O)[C@]12CCCC=C1N(CCC1=CCCCC1)C(=O)[C@H](CC(=O)NCc1cccc3ccccc13)C2 | nt | nt | nt | nt | nt | i
O=C(O)c1cc(O)ccc1NC(=O)C(c1ccccc1)c1ccccc1 | i | i | i | 24.2 | i | i
CN1c2ccccc2C(O)=C(C(=S)Nc2ccc(Cl)cc2)S1(=O)=O | i | i | i | i | i | 68.5
CCCn1c(=O)c(C(=O)NCc2ccc(OC)c(OC)c2)c(O)c2ccccc21 | i | i | i | i | i | i
O=c1[nH]c2c(s1)C(c1ccco1)C1C3CCC(C3)C1S2 (stereo unspecified) | i | i | i | 57.4 | i | i
O=C(COC(=O)c1cc[n+]([O-])cc1)Nc1ccc([N+](=O)[O-])cc1Cl | i | i | i | i | i | i
O=C(Nc1nnc(S(=O)(=O)N2CCCC2)s1)c1ccccc1Br | i | i | i | i | i | i
COc1ccc([N+](=O)[O-])cc1CN1CCN(c2ncc(Cc3ccccc3)cn2)CC1 | nt | nt | nt | nt | nt | i
COc1cccc(-c2ccc(CC[C@H]3O[C@H]4CC[C@@H](CO)O[C@H]4C[C@H]3NS(C)(=O)=O)cc2)c1 | nt | nt | nt | nt | nt | i
O=C(COc1ccc(Br)cc1Br)NC(=S)N1CCCc2ccccc21 | 42.0 | i | i | i | i | nt
SMILES | ZTA DNA inh | EBNA-1 inh | PAFAH2 inh | PAFAH1B2 FP inh | PAFAH1B3 inh | rCAG binder
O=C(Nc1cc(S(=O)(=O)Nc2ccccc2Cl)ccc1O)c1ccc(F)cc1F | nt | nt | 65.1 | i | i | i
CC(NC(=O)/C=C/c1cnc2ccccc2n1)C12CC3CC(CC(C3)C1)C2 (stereo unspecified) | i | i | i | 24.4 | i | i
O=C(c1cccc(C(F)(F)F)c1)N1CC[C@H]2[C@H](CCCN2Cc2ccccc2)C1 | nt | nt | nt | nt | nt | i
O=C(CN1C(=O)S/C(=C\c2ccc(-c3cc(C(=O)O)ccc3Cl)o2)C1=O)Nc1ccc2c(c1)OCO2 | nt | nt | i | i | i | 48.9
O=C(O)CCCNc1cc(N2CCN(C(=O)c3ccco3)CC2)c2noc3c2c1C(=O)c1ccccc1-3 | 149 | 81 | i | i | i | i
C=CCN1C(=O)[C@H](CC(=O)N2CCSCC2)[C@@]2(C(=O)OCC)CCCC=C12 | nt | nt | nt | nt | nt | i
O=C(Nc1cccc(Br)c1)OC1CC2CC1[C@H]1CCCCN1C2 (stereo partly specified) | nt | nt | nt | nt | nt | i
COc1ccc(OC)c(S(=O)(=O)N2CCCCC2C(=O)N2CCN(Cc3ccc(F)cc3)CC2)c1 (stereo unspecified) | nt | nt | nt | nt | nt | i
CN(C(=O)COC(=O)c1cnc(Cl)c(Cl)c1)C1CCCCC1 | nt | nt | i | i | i | i
O=C(NS(=O)(=O)c1ccccc1[N+](=O)[O-])[C@H]1O[C@@H](n2ccc(=O)[nH]c2=O)[C@H](O)[C@@H]1O | nt | nt | nt | nt | nt | i
CCOC(=O)N1CCN(c2cc(NCCC(=O)O)c3c4c(onc24)-c2ccccc2C3=O)CC1 | 177 | 118 | i | i | i | nt
N#C/C(=C\c1cccc(Br)c1)C(=O)N1CCCCC1 | i | i | i | i | i | i
CC1=C(C(=O)OCCc2ccccc2)C(c2ccsc2)NC(=O)N1C (stereo unspecified) | i | i | i | 67.6 | i | i
Cc1ccc(OCc2nnc(NC(=O)OCC(C)C)s2)c(C)c1 | i | i | nt | nt | nt | nt
Cc1c(CCC(=O)O)c(=O)oc2cc3occ(-c4ccc(Cl)cc4)c3cc12 | i | i | i | i | i | 59.4
Cc1ccc(NC(=O)Cn2cc(C(F)(F)F)cc(Cl)c2=O)cc1S(=O)(=O)N1CCCCC1 | i | i | i | i | i | i
CCOc1ncccc1C(=O)OCC(=O)Nc1ccc(S(=O)(=O)N2CCOCC2)cc1 | i | i | i | i | i | i
CCOC(=O)C1=C(CSc2nc3c(cc2C#N)CN(C)CC3)OC(N)=C(C#N)C1c1ccc(F)cc1 (stereo unspecified) | i | i | i | i | i | 50.4
O=S(=O)(NOCc1ccc(Cl)cc1)c1ccc(Cl)cc1 | i | i | i | 56 | i | i
O=C(Nc1ccc(F)cc1)OCCCN1C(=O)CCC12CCCCC2 | nt | nt | nt | nt | nt | i
Cc1ccc(S(=O)(=O)NCC(=O)N2CCN(c3ccccn3)CC2)s1 | nt | nt | nt | nt | nt | i
CC(C)c1cc(C(=O)N2CCCC(Nc3ccc(F)cc3)C2)n[nH]1 (stereo unspecified) | i | i | i | 24 | i | i
Cc1ccc(NC(=O)C(C)SCc2nc3sc4c(c3c(=O)[nH]2)CCCC4)nc1 (stereo unspecified) | i | i | i | 29.2 | i | i
O=C(CN(CCc1ccccc1)S(=O)(=O)c1ccccc1)N1CCOCC1 | nt | nt | nt | nt | nt | i
O=C(O/N=C(\c1ccccc1)c1ccncc1)c1ccccc1F | i | i | 52.8 | 33.1 | i | i
O=C(O)c1cccc(NC(=O)c2ccccc2NC(=O)c2cccc([N+](=O)[O-])c2)c1 | i | i | i | i | i | i
CCCC1CCC2(CCC(=O)N2CCC#N)CC1 (stereo unspecified) | nt | nt | nt | nt | nt | i
Cc1cc2[nH]c(=O)c(=O)[nH]c2cc1S(=O)(=O)NC1CCC(C)CC1 (stereo unspecified) | i | i | i | 25.7 | i | i
Cc1cc2[nH]c(=O)c(=O)[nH]c2cc1S(=O)(=O)N1CCC(C)CC1 | i | i | i | 25.0 | i | i
CCOC(=O)[C@]12CCCC3=C1N(CCC3)C(=O)[C@@H](CC(=O)NCCCCc1ccccc1)C2 | nt | nt | nt | nt | nt | i
